Assay results as given in PubChem BioAssay (NCI).
About 83,000 compounds went through this panel and 20% of them were active in at least one assay; those are over-represented in the sample as a whole.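 Single-concentration screen, 48 h exposure, 96-well plates. Endpoint: percent growth. Below 10 = active.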 Activity calls are given as the source filed them.

Experiments:
Experiment in all cases: NCI-60 one-dose screen, 48 h (100 = growth as untreated, 0 = no growth, -100 = all killed)
Conditions in all cases: 10 µM unless noted
[1] = test system: NCI-H23 lung
[2] = test system: NCI-H226 lung
[3] = test system: NCI-H322M lung
[4] = test system: HOP-62 NSCLC
[5] = test system: NCI-H460 lung
[6] = test system: HOP-92 NSCLC
[7] = test system: NCI-H522 lung
[8] = test system: A549/ATCC NSCLC
[9] = test system: 786-0 renal
[10] = test system: COLO 205 colon
[11] = test system: DU-145 prostate
[12] = test system: K-562 leukemia
[13] = test system: MALME-3M melanoma
[14] = test system: MDA-MB-231 breast
[15] = test system: RXF 393 renal
[16] = test system: SF-268 CNS
[17] = test system: SF-295 CNS
[18] = test system: SF-539 CNS
[19] = test system: UACC-257 melanoma
[20] = test system: M14 melanoma

Measured: growth

COc1cc(-n2cc(-c3cc(O)c(C/C=C(\C)CCC=C(C)C)c(O)c3)nn2)cc2c1O[C@]1(C)CC[C@@H](O)C(C)(C)[C@H]1C2
inactive: [1] 26.2% | [2] 52.7% | [3] 35.4% | [5] 10.4% | [8] 10.3% | [10] 12.5% | [11] 30.6% | [16] 20.9% | [19] 27.4%
active: [4] -15.1% | [6] -6.06% | [7] -26.6% | [9] 6.92% | [12] 3.36% | [13] -0.848% | [14] -30.7% | [15] -60.6% | [17] -53% | [18] -40.4% | [20] -17.5%

CN1CCN(c2ccc(NC(=O)c3cncnc3Nc3ccc(OCc4ccccn4)c(Cl)c3)cc2)CC1
active: [4] 3.8% | [9] -82.4% | [10] -3.55% | [12] -21.4% | [13] -55.1% | [14] -11.2% | [18] -12.7% | [20] -72.8%
inactive: [1] 70.1% | [2] 70.2% | [3] 62.2% | [5] 27.8% | [6] 45.7% | [7] 55.4% | [8] 25.9% | [11] 56.5% | [15] 27.9% | [16] 68.9% | [17] 61% | [19] 39%

Fc1cccc(CNc2c3ccccc3nc3ccccc23)c1F
active: [6] 2.67%
inactive: [1] 60.6% | [2] 72.9% | [3] 63.4% | [4] 72.7% | [5] 48% | [7] 53.8% | [8] 56.7% | [9] 65.4% | [10] 40.9% | [11] 76.7% | [12] 43.4% | [13] 94.1% | [14] 58.2% | [15] 59.5% | [16] 83.4% | [17] 53.7% | [18] 55.5% | [19] 92.9% | [20] 70.6%

COCCNC(=O)c1ccc(-c2nc3ccc4[nH]ncc4c3c3c2CCCC3)cc1
inactive: [1] 43.5% | [2] 50.7% | [3] 29.1% | [4] 40.1% | [5] 27.1% | [6] 56.8% | [7] 30.6% | [8] 30.4% | [9] 31.7% | [10] 27.7% | [11] 41.3% | [12] 24.9% | [13] 30.5% | [14] 50.4% | [15] 11.8% | [16] 32.4% | [17] 32.5% | [18] 12.2% | [19] 71.2% | [20] 35.1%

CCCCC(=O)c1ccco1
inactive: [1] 89.2% | [2] 95.1% | [3] 105% | [4] 88.7% | [5] 106% | [6] 99.9% | [7] 92.2% | [8] 97.9% | [9] 97.5% | [10] 104% | [11] 98.6% | [12] 104% | [13] 103% | [14] 98.7% | [15] 97.6% | [16] 96% | [17] 101% | [18] 99.5% | [19] 105% | [20] 90.6%

COc1ccc(-c2nc3c(c(-c4ccccc4)nn3-c3ccccc3)c(-c3ccc(N4CCN(C)CC4)cc3)c2C#N)cc1
inactive: [1] 98.6% | [2] 94.2% | [3] 97.5% | [4] 103% | [5] 101% | [6] 83.2% | [7] 94.4% | [8] 89.3% | [9] 78.9% | [10] 114% | [11] 92.9% | [13] 94.6% | [14] 97.9% | [15] 76% | [16] 105% | [17] 107% | [18] 95.7% | [19] 95.5% | [20] 104%
active: [12] 8.47%

CCCCCOc1ccc(C(=O)/C(Br)=C/C(=O)O)cc1
inactive: [1] 91.9% | [2] 106% | [3] 104% | [4] 214% | [5] 103% | [6] 99.2% | [7] 89.2% | [8] 104% | [9] 98.8% | [10] 105% | [11] 106% | [12] 60.1% | [13] 130% | [14] 109% | [15] 95.2% | [16] 97.5% | [17] 112% | [18] 100% | [19] 106% | [20] 56.8%

CCCCN1C(=O)/C(=c2\sc3n(c2=O)C2C(NN=3)N(CC)C(=O)N2CC)c2ccccc21 (stereo not given)
inactive: [1] 25% | [2] 51.1% | [3] 52.9% | [4] 18% | [6] 26.8% | [9] 22.1% | [13] 36.4% | [16] 42.5%
active: [5] 3.01% | [7] -15.2% | [8] 7.06% | [10] 1.59% | [11] 8.48% | [12] 5.85% | [14] 8.32% | [15] -29.5% | [17] 2.37% | [18] -40.4% | [19] -9.63% | [20] 6.24%
